# A selection: hits, their analogues and other compounds. The true share with any hit is near 19%.
# HT1080-NT tox = qHTS for induction of synthetic lethality in tumor cells producing 2HG: qHTS for the HT-1080-NT fibrosarcoma cell line; HT-1080-NT fibrosarcoma viability, CellTiter-Glo ATP luminescence, 48 h; Potency, µM (doses to about 46.1 µM), for the others: at the top dose activity, negative = less viability, actives largely listed as cytotoxic; 1.6% of 360,000 active;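 also: NT is the 2HG producing partner of a matched IDH1 knockdown line; 0% = DMSO-treated cells and -100% = media-only wells without cells; nearly all actives have a fitted effect of over 55% in size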
#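 Read-out is CellTiter-Glo luminescence after 10 minutes at room temperature, following 48 hours' compound treatment of HT-1080-NT cells (750 cells/well, RPMI, 5% FBS, 37 degrees C).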
# KB-3-1 cytotox = qHTS assay for MDR1-selective chemotherapeutics: Primary screen using the parental adenocarcinoma cell KB-3-1. KB-3-1 viability, CellTiter-Glo ATP luminescence, 72 h. Potency, µM (top dose mostly 46.1 µM), actives largely listed as cytotoxic. 1.4% of 400,000 active; also: nearly all actives have a fitted effect of over 60% in size
#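 72 h, 37 °C compound treatment of KB-3-1 parental cells; CellTiter-Glo added, 10 min, luminescence read. Data corrected against DMSO-only plates and normalized before curve fitting.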
# HT1080 IDH1KD tx = qHTS for induction of synthetic lethality in tumor cells producing 2HG: qHTS for the HT-1080-IDH1KD cell line | AID 686971, 2013 | HT-1080 IDH1 knockdown viability, ATP luminescence, 48 h | 2% of 360,000 active | Potency, µM (top dose mostly 46.1 µM), without a hit: at the top dose activity, negative = toxicity, actives largely listed as cytotoxic;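 also: 0% = DMSO wells and -100% = cell-free medium wells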
#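 Cytotoxicity counter-line: IDH1KD HT-1080, 48 h, CellTiter-Glo. Curves classed by r2, magnitude and activity.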
# TDP1 cell noCPT = qHTS for Inhibitors of human tyrosyl-DNA phosphodiesterase 1 (TDP1): qHTS in cells in absence of CPT; DT40 Tdp1-/- hTDP1 cells, no CPT, ATP luminescence, 48 h; Potency, µM (titrated, usually from 46.2 µM), inactives show top-dose activity change, negative = growth inhibition, hits mostly inhibitors; 15% of 420,000 active; also: nearly all actives have a fitted effect of over 55% in size
#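 Chicken DT40 Tdp1-/- cells complemented with human TDP1, screened without camptothecin (DMSO vehicle only), 400 cells/well. Compounds pin-transferred, cells incubated at 37 °C for at least 48 hr. Growth read as ATP-dependent luminescence (CellTiter-Glo, 30 min at RT).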
# KB-V1 cytotox = qHTS assay for MDR1-selective chemotherapeutics: Primary screen using the drug-selected MDR subline cells KB-V1 | KB-V1 MDR cells viability, CellTiter-Glo, 72 h | 3.4% of 400,000 active | Potency, µM (doses to about 46.1 µM), most hits filed as cytotoxic; also: nearly all actives have a fitted effect of over 60% in size
#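 In this primary screen, KB-V1 cells overexpressing P-gp are incubated with library compounds (lowest to highest concentration) for 72 h at 37 degrees C before a luminescent ATP viability read.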
# DT40 TDP1 CPT = qHTS for Inhibitors of human tyrosyl-DNA phosphodiesterase 1 (TDP1): qHTS in cells in presence of CPT. chicken DT40 Tdp1-/-;hTDP1 cells + 20 nM CPT, ATP luminescence, 48 h. Potency, µM (highest dose often 46.2 µM), for inactives: at the top dose activity change, negative = growth inhibition, actives largely listed as inhibitors. 12% of 420,000 active; also: nearly all actives have a fitted effect of over 55% in size
#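 Chicken DT40 Tdp1-/- cells stably complemented with human TDP1 were seeded at 400 cells/well in medium containing 20 nM camptothecin, exposed to pin-transferred compounds, and grown at 37 °C for at least 48 hr. Viability was read as ATP luminescence.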
# The depositor's hits bear a star; i = inactive; ? = inconclusive; · = no result given; ! = a repeat was not active; [ ] = another dose, or the depositor's remark. Calls follow the shape of the dose curve; as a rule, active = well fitted curve in the direction sought with a large enough effect; inconclusive = small, poorly fitted or top-dose-only effect, or another doubt; inactive = no such curve, though single readings can be large; an effect the other way counts as inactive or inconclusive. Unless noted, % is scaled to controls: 0 for no effect and ±100 for the full control effect; potency is read from the fitted curve at half-maximal effect.
SMILES,HT1080-NT tox,KB-3-1 cytotox,HT1080 IDH1KD tx,TDP1 cell noCPT,KB-V1 cytotox,DT40 TDP1 CPT
CN(C)CCNC(=O)c1ccccc1-c1cc2ccccc2c(=O)o1,2%,i,9%,6%,i,5%
CN(C)c1ccc(/C=C/C=C2/SC(=S)N(c3ccccc3)C2=O)cc1,2%,i,-20%,8.2µM*,?,18µM*
CCC(C)NC(=O)CSc1nc2c(sc(=S)n2Cc2ccco2)c(=O)n1-c1ccccc1 (stereo not drawn),-7%,i,-11%,?,i,-21%
C[C@H](NC(=O)c1nc[nH]c1C(=O)NCCCCCN)C(=O)OC(C)(C)C,4%,i,8%,-7%,i,-10%
O=C(O)C[C@@H](CNC(=O)COc1ccc2ccc(=O)oc2c1)c1ccc(Cl)cc1,-1%,i,10%,3%,?,-9%
CC1CCc2c(sc3ncn(CC(=O)N4CCCCC4)c(=O)c23)C1 (stereo not drawn),2%,i,6%,?,i,-23%
CCn1c(=NC(=O)CSC(C)=O)sc2ccccc21,-10%,i,-9%,?,i,21µM*
Cc1ccccc1OCC(=O)Nc1c2c(nn1C(C)(C)C)CS(=O)(=O)C2,3%,i,-18%,-10%,i,-9%
CCN1CCN(c2ncc3c(n2)CC(c2cc(OC)c(OC)c(OC)c2)CC3=O)CC1 (stereo not drawn),?,?,4.1µM*,3.3µM*,i,4.6µM*
COc1ccc(C)cc1-n1nnnc1SCc1cc(=O)n2cc(C)ccc2n1,-2%,?,-16%,7.3µM*,7.3µM*,8.2µM*
COc1ccc(OC)c(CNc2ccc3c(c2)CCC3)c1,-8%,i,-16%,16µM*,i,?
COc1cc(OC)c(NC(=O)N2CCc3c(sc4c3CCCC4)C2c2ccccc2)cc1Cl (stereo not drawn),·,i,·,21µM*,i,?
CC(C)CC(=O)NC(=S)NNC(=O)c1ccc(NC(=O)C2CCCCC2)cc1,?,?,?,12µM*,?,21µM*
CCOC(=O)CC(=O)CSc1nc2ccc(C)cc2cc1C#N,?,i,7.1µM*,0.73µM*,i,1.2µM*
COc1ccc(-c2[nH]c(-c3ccc(Cl)cc3)nc2SCC(=O)NCC2CCCO2)cc1 (stereo not drawn),·,i,·,7.3µM*,i,10µM*
CC(c1ccon1)N(C)C(=O)CCc1nnc(C2(c3ccc(Cl)cc3)CCC2)o1 (stereo not drawn),-2%,i,7%,?,?,?
CC(C)c1nc(C(=O)N2CCOc3ccc(CN4CCN(c5ccccn5)CC4)cc3C2)cs1,·,·,·,15µM*,·,-18%[9.04 µM]
CC(C)(C)c1ccc(C(=O)NCC(=O)OCc2cc(=O)n3nc(C4CC4)sc3n2)cc1,·,i,·,-21%,?,-4%
O=C(CSc1oc(-c2ccccc2)nc1S(=O)(=O)c1ccccc1)NCC1CCCO1 (stereo not drawn),0%,·,5%,-27%,·,?
CCOC(=O)c1cnc2ccc(C(=O)OC)cc2c1Nc1ccc(N2CCOCC2)cc1,·,i,·,12µM*,?,10µM*
N#Cc1cccc(Nc2ncnc3c2cnn3-c2cccc(Cl)c2)c1,·,i,·,23µM*,?,?
Oc1ccc(N=Nc2ccc3c(c2)OCCO3)c(O)c1,-16%,i,?,?,i,?
O=C(c1ccco1)N1CCN(/C(=N/S(=O)(=O)c2cccs2)c2ccccc2Cl)CC1,1%,i,1%,-29%,i,-14%
COc1ccc(Oc2nc3c(c(=O)n(C)c(=O)n3C)n2C)cc1,-10%,i,-7%,-25%,i,?
Cc1ccc(C(=O)OCC(=O)c2c[nH]c3ccccc23)cc1NC(=O)c1ccco1,-7%,i,-12%,21µM*,?,?
SMILES,HT1080-NT tox,KB-3-1 cytotox,HT1080 IDH1KD tx,TDP1 cell noCPT,KB-V1 cytotox,DT40 TDP1 CPT
CN1CCN(C(=O)c2cc3c(c(-c4cccc(-c5cc6ccccc6o5)c4)n2)[C@@H](CCO)N(S(=O)C(C)(C)C)C3)CC1 (stereo partly drawn),-26%,i,-21%,?,i,?
CCCSc1nnc(-c2cccc(S(=O)(=O)N(C)C)c2)n1-c1cc(OC)ccc1OC,9%,i,8%,11µM*,?,11µM*
O=C1NC[C@H](CCCCN2C[C@H](Cc3ccccc3)N(Cc3ccccc3)C(=O)C2=O)N(CCc2ccccc2)C1=O,15%,i,21%,?,i,?
Cc1ccc(NC(=O)c2sc3ncnc(N4CCN(c5ccccn5)CC4)c3c2C)c(C)c1,4%,i,-15%,18µM*,i,?
O=C(CSc1nc(Nc2ccccc2)c2ccccc2n1)c1ccc(Cl)cc1,·,i,·,18µM*,i,13µM*
O=C1c2ccc3c4c(ccc(c24)C(=O)N1c1cccc(O)c1)C(=O)N(c1cccc(O)c1)C3=O,?,16µM*,?,6.5µM*,i,4.1µM*
COC(=O)c1ccc(CN2C[C@H](Sc3ccccn3)C[C@H]2C(=O)N(C)C)cc1,·,·,·,-19%,·,-9%[9.04 µM]
CCCOc1ccc(C(=O)CCC(=O)NNC(=O)c2ccncc2)cc1,4%,?,-1%,8%,5.8µM*,7%
CC(C)C[C@H](NC(=O)c1[nH]cnc1C(=O)N[C@@H](C)C(=O)OC(C)(C)C)C(=O)OCc1ccccc1,?,?,?,16µM*,i,?

# High-throughput results from PubChem BioAssay.
